High-throughput results as filed in PubChem.
This is a sample that favours compounds with a hit; in the whole collection about 1.7% have one here.
GSTO1 inh – GSTO1 inhibition, counter-screen for RBBP9 inhibitors; P78417; recombinant GSTO1, activity-based probe fluorescence polarization; inhibition, % at 5.96 µM; AID 1974; actives 1.1% (n = 300,000);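 active = inhibition above the campaign mean inhibition plus 3 SD, cut at about 35% in these data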;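 also: 0% = GSTO1-1 with DMSO and 100% = wells lacking GSTO1-1 enzyme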
LYPLA2 inh – LYPLA2 (human) inhibition in PME1 counter-screen; O95372; inhibition, % at 5.9 µM; AID 2177; recombinant LYPLA2, FP-Rh probe fluorescence polarization; actives 0.38% (n = 320,000);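 active = inhibition above the screen-wide mean plus 3 SD, limit set per campaign, cut at about 26% in these data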;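 also: 0% = LYPLA2 with DMSO and 100% = wells lacking LYPLA2 enzyme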
LYPLA1 counter – counter-screen for PME1 inhibitors: inhibitors of human LYPLA1 | O75608 | recombinant LYPLA1, FP-Rh probe fluorescence polarization | inhibition, % at 5.9 µM | actives 0.16% (n = 320,000) | AID 2174;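 active = inhibition above the mean of all tested compounds plus 3 SD, set per campaign, cut at about 14% in these data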;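 also: inhibitors block serine hydrolase probe labeling of LYPLA1 so polarization falls; 0% = enzyme with DMSO and 100% = wells lacking LYPLA1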
Target sequence (O75608 whole entry, looked up): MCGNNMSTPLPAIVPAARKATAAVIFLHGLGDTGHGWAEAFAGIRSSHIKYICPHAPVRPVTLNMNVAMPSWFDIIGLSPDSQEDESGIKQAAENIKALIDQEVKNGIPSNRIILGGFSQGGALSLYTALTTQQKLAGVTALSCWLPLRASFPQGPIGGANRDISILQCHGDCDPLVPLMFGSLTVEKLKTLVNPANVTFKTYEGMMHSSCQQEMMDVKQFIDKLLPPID
EBNA-1 inh – blocks EBNA-1 binding to DNA; actives 0.34% (n = 300,000); inhibition, % at 14.8 µM; EBNA-1 DNA binding, fluorescence polarization; in the data active = inhibition above about 28%
PAD4 FP inh – blocks human protein arginine deiminase 4. Q9UM07. recombinant PAD4, RCA probe fluorescence polarization. inhibition, % at 6.36 µM. actives 0.41% (n = 330,000);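 active = percent inhibition above a cutoff equal to the mean of all tested compounds plus 3 SD, cut at about 15% in these data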;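 also: 0% = PAD4 with RCA probe and DMSO and 100% = probe without PAD4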
ZTA DNA inh – ZTA (EBV) inhibition in EBNA-1 counter-screen. P03206. ZTA-DNA binding, fluorescence polarization. inhibition, % at 11 µM. actives 0.15% (n = 320,000). AID 2234; in the data active = inhibition above about 33%
Target sequence (P03206 whole entry, looked up): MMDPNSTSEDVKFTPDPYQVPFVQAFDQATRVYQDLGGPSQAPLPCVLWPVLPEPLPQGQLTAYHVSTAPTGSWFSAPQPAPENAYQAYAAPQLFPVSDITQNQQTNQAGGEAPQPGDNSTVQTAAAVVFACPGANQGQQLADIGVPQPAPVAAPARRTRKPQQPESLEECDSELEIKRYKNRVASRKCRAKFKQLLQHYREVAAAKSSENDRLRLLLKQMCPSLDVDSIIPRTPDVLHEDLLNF
EBNA-1 confirm – EBNA-1 (EBV) inhibition, confirmation. inhibition, % at 14.8 µM. Recombinant EBNA-1 DBD, Cy5-DNA fluorescence polarization. actives 35% (n = 830). AID 2292. shares compounds with EBNA-1 inh;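 active = mean inhibition across replicates above a set limit taken from the earlier primary screen, cut at about 28% in these data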;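 also: plate controls were EBNA-1 protein with DMSO for no effect and wells lacking EBNA-1 for full effect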
ZTA DNA inh trip – blocks Epstein-Barr virus ZTA in triplicate, EBNA-1 counter-screen; 830 tested, under 10 active; Zta-ZRE DNA binding, Cy5 fluorescence polarization; inhibition, % at 11.1 µM; AID 2328; shares compounds with EBNA-1 inh;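 active = mean inhibition over triplicates above a set limit taken from the primary EBNA-1 screen, cut at about 37% in these data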;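 also: purified full length Zta protein with Cy5 labeled ZRE DNA probe; 0% = Zta with DMSO and 100% = wells lacking Zta protein; inhibitors lower polarization by freeing the labeled DNA probe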
* marks the source's active call; other numbers are inactive results.

CC(=O)N(c1ccc(Cl)cc1)c1cn(C(C)=O)c2ccccc12 was read as GSTO1 inh -2, LYPLA2 inh -3, LYPLA1 counter -4, EBNA-1 inh -3, PAD4 FP inh 0 and ZTA DNA inh -4.
Screening CCn1c(SCC(=O)Nc2ccc(C(C)=O)cc2)nc2c([nH]c3ccccc32)c1=O returned GSTO1 inh 1, LYPLA2 inh 2, LYPLA1 counter 0, EBNA-1 inh 39*, PAD4 FP inh -4, ZTA DNA inh -5, EBNA-1 confirm -6 and ZTA DNA inh trip 3.
Screening COc1cc(C=O)cc(Cl)c1OC(=O)N1CCOCC1 returned GSTO1 inh 4, LYPLA2 inh -7, LYPLA1 counter -1, EBNA-1 inh -16, PAD4 FP inh 1 and ZTA DNA inh 7.
For Cc1ccc(NC(=O)C2CC(=O)N/C(=N/N=C/c3ccco3)S2)cc1C (stereo not drawn) the results were GSTO1 inh 2, LYPLA2 inh 6, LYPLA1 counter 2, EBNA-1 inh 30*, PAD4 FP inh -3, ZTA DNA inh -12, EBNA-1 confirm 4 and ZTA DNA inh trip -10.
Screening Cc1csc(NC(=O)COc2ccc3c(C)cc(=O)oc3c2)n1 returned GSTO1 inh 5, LYPLA2 inh -4, LYPLA1 counter -3, EBNA-1 inh 44*, PAD4 FP inh -2, ZTA DNA inh 15, EBNA-1 confirm 47* and ZTA DNA inh trip 10.
`O=C(Nc1cccc(C(=O)Nc2ccc(Br)cc2)c1)c1ccccc1` gave GSTO1 inh -11, LYPLA2 inh -12, LYPLA1 counter -6, EBNA-1 inh 33*, PAD4 FP inh -4, ZTA DNA inh 18, EBNA-1 confirm 26 and ZTA DNA inh trip 0.
COc1ccc(Cc2nnc(NC(=O)Nc3ccccc3)s2)cc1OC was read as GSTO1 inh -14, LYPLA2 inh -16, LYPLA1 counter -12, EBNA-1 inh 60*, PAD4 FP inh 7, ZTA DNA inh -3, EBNA-1 confirm 26 and ZTA DNA inh trip 3.
Cc1cccc(C)c1NC(=O)CCc1nnc2ccc(N3CCCC3)nn12 was read as GSTO1 inh 2, LYPLA2 inh 0, LYPLA1 counter -2, EBNA-1 inh -2, PAD4 FP inh -2 and ZTA DNA inh 14.
Screening Cc1ccc(-n2c(SCC(=O)Nc3nccs3)nc3c(c2=O)SCC3)cc1 returned GSTO1 inh 3, LYPLA2 inh 4, LYPLA1 counter -2, EBNA-1 inh 39*, PAD4 FP inh 1, ZTA DNA inh 23, EBNA-1 confirm 38* and ZTA DNA inh trip -3.
COc1cc(/C=N/n2nnnc2N)cc(Cl)c1OC was read as GSTO1 inh 13, LYPLA2 inh 2, LYPLA1 counter 0, EBNA-1 inh 7, PAD4 FP inh 3 and ZTA DNA inh -11.
NC(=O)c1ccc(SCC(=O)OCC(=O)NCC2CCCCC2)c([N+](=O)[O-])c1 was read as GSTO1 inh 7, LYPLA2 inh -2, LYPLA1 counter -3, EBNA-1 inh -8, PAD4 FP inh -1 and ZTA DNA inh 8.
`O=C(Nc1cccc(Cl)c1Cl)C1CC(=O)N(c2ccc(Br)cc2)C1` (stereo not drawn) gave GSTO1 inh -1, LYPLA2 inh -2, LYPLA1 counter -3, EBNA-1 inh 60*, PAD4 FP inh -1, ZTA DNA inh 7, EBNA-1 confirm 21 and ZTA DNA inh trip 8.
`COc1ccc(OC)c(NC(=O)COC(=O)/C=C/c2ccc(Cl)cc2)c1` gave GSTO1 inh 3, LYPLA2 inh 1, LYPLA1 counter -5, EBNA-1 inh 42*, PAD4 FP inh -1, ZTA DNA inh -15, EBNA-1 confirm 15 and ZTA DNA inh trip 9.
N#Cc1cc2c(nc1SCC(=O)Nc1nccs1)CCCCC2 was read as GSTO1 inh 4, LYPLA2 inh -13, LYPLA1 counter -5, EBNA-1 inh 30*, PAD4 FP inh 2, ZTA DNA inh -2, EBNA-1 confirm 15 and ZTA DNA inh trip -7.
Screening Cc1c(OCC(=O)N2CCC(C(=O)NCCCC(=O)O)CC2)ccc2c1oc(=O)c1ccccc12 returned GSTO1 inh -6, LYPLA2 inh -3, LYPLA1 counter -3, EBNA-1 inh 1, PAD4 FP inh 1 and ZTA DNA inh 14.
For Nc1c(C(=O)Nc2ccc3c(c2)OCCO3)nnn1Cc1cccc(F)c1 the results were GSTO1 inh 1, LYPLA2 inh 4, LYPLA1 counter 0, EBNA-1 inh 35*, PAD4 FP inh 3, ZTA DNA inh 7, EBNA-1 confirm 87* and ZTA DNA inh trip 0.
For COc1cc(NC(=O)C2Cc3ccccc3CN2S(C)(=O)=O)cc(OC)c1 (stereo not drawn) the results were GSTO1 inh 2, LYPLA2 inh 2, LYPLA1 counter 3, EBNA-1 inh 38*, PAD4 FP inh 2, ZTA DNA inh -5, EBNA-1 confirm 7 and ZTA DNA inh trip 7.
`COc1c(O)ccc(C2NC(=O)NC(C)=C2C(=O)Nc2ccccc2C)c1[N+](=O)[O-]` (stereo not drawn) gave GSTO1 inh 15, LYPLA2 inh 1, LYPLA1 counter -6, EBNA-1 inh 3, PAD4 FP inh -2 and ZTA DNA inh 6.
For COc1ccc2c(c1)c(CC(=O)Nc1cccc(S(N)(=O)=O)c1)c(C)n2C(=O)c1ccc(Cl)cc1 the results were GSTO1 inh -17, LYPLA2 inh -33, LYPLA1 counter -30, EBNA-1 inh 37*, PAD4 FP inh -9, ZTA DNA inh -20, EBNA-1 confirm -3 and ZTA DNA inh trip 10.
For CC(=O)c1ccc(NC(=S)NC(=O)Cc2ccc(Cl)cc2)cc1 the results were GSTO1 inh -2, LYPLA2 inh -1, LYPLA1 counter 2, EBNA-1 inh 31*, PAD4 FP inh -1, ZTA DNA inh 4, EBNA-1 confirm 43* and ZTA DNA inh trip -1.
`O=S(=O)(NCCOc1ccccc1)c1ccc2ccccc2c1` gave GSTO1 inh 1, LYPLA2 inh 6, LYPLA1 counter 2, EBNA-1 inh 31*, PAD4 FP inh -1, ZTA DNA inh 9, EBNA-1 confirm 14 and ZTA DNA inh trip -2.
`CC(C)C(=O)NNC(=O)CSc1ncnc2c1cnn2-c1ccccc1Cl` gave GSTO1 inh -6, LYPLA2 inh -3, LYPLA1 counter -2, EBNA-1 inh -7, PAD4 FP inh 2 and ZTA DNA inh -5.
